# The list is not random: actives were taken first. Their share in the collection is about 4.8%.
# hgDAF-12 ag = activates the H. glycines DAF-12 receptor ligand-binding domain. HEK293 GAL4-hgDAF12 UAS-luciferase reporter, agonist luminescence; normalized to butyrate control. activation, % at 6.8 µM. actives 1.8% (n = 370,000). AID 687014;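 active = activation above a cutoff set at the mean of all screened compounds plus 3 SD, cut at about 10% in these data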;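 note: 0% = DMSO wells and 100% = sodium butyrate wells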
# DAX1 inh-1 = inhibits human nuclear receptor DAX1 | P51843 | HEK293 Gal4-DAX1 luciferase reporter, luminescence | inhibition, % at 6.75 µM | actives 0.99% (n = 340,000);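 active = inhibition above the mean over all tested compounds plus 3 SD, cut at about 4.2% in these data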;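 note: 0% = DAX1-transfected cells with DMSO and 100% = empty-vector control cells with DMSO; inhibition shows as a rise in luminescence from relieved DAX1 repression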
# Target sequence (P51843 207-470 limits assumed): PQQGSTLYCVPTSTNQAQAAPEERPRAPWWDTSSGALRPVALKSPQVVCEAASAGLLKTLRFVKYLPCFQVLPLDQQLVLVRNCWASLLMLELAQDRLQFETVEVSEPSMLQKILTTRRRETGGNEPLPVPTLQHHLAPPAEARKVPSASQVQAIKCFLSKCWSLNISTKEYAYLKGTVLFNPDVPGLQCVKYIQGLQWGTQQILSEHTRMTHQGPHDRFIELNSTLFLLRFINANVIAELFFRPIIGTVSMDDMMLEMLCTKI
# SMARCA2 activ = increases SMARCA2 function in MMTV reporter cells; MG213 cells, MMTV-luciferase reporter, dexamethasone, overnight; activation, % at 9.1 µM; actives 1% (n = 370,000); in the data active = activation above about 7.8%;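 note: 0% = vehicle wells and 100% = reference activator wells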
# ssDAF12 agonist = S. stercoralis DAF-12 activation, primary screen; HEK293 ssDAF-12/GRIP1 lit1-tk-luc reporter, luminescence; % of 3 µM dafachronic acid response; activation, % at 6.8 µM; actives 1% (n = 370,000); AID 652126;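 active = activation above the mean over all tested compounds plus 3 SD, cut at about 0.9% in these data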;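 note: 0% = DMSO-only wells and 100% = 3 µM delta7-dafachronic acid wells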
# DAX1 inh-2 = inhibitors of DAX1 repression of SF-1 activated StAR promoter. inhibition, % at 6.8 µM. HEK293T StAR-luciferase reporter, SF-1/DAX-1 repression relief. actives 1.1% (n = 370,000);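 active = inhibition above the mean over all tested compounds plus 3 SD, cut at about 3.6% in these data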;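 note: 0% = DAX-1 cells with DMSO and 100% = cells lacking DAX-1 with DMSO; higher inhibition means more luminescence from relief of DAX-1 repression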
# hcDAF-12 act = activators of H. contortus DAF-12 nuclear receptor | activation, % at 6.8 µM | HEK293 hcDAF-12 lit1-tk-luc reporter, luminescence; 0% DMSO, 100% Δ7-dafachronic acid | actives 1.4% (n = 370,000);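 active = activation above the mean of all tested compounds plus 3 SD, cut at about 5.5% in these data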;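 note: 100% = response to 3 µM Δ7-dafachronic acid high control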
# SMARCA2 act conf = SMARCA2 activation, confirmation screen. shares compounds with SMARCA2 activ. MG213 cells, MMTV-luciferase with dexamethasone, luminescence, overnight; MG213 cells expressing E1A, Rb sequestered; DMSO wells 0%, reference activator 100%. AID 652260. actives 30% (n = 3,500). activation, % at 9.1 µM;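 active = activation above its plate's cutoff, the mean activation of tested wells plus 3 SD, cut at about 7.9% in these data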
# VP16 Luc act = counter-screen for SMARCA2 activators: GAL4-VP16 luciferase reporter activation | shares compounds with SMARCA2 activ | HEK293 GAL4-VP16 pG5luc reporter, luciferase luminescence; scaled: DMSO wells 0%, SAHA wells 100% | activation, % at 9.1 µM | actives 41% (n = 3,500) | AID 686939;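 active = activation above the solvent-only control well mean plus 3 SD, averaged across control plates, cut at about 5.2% in these data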
# Active calls of the source: *; x = no result given.
SMILES,hgDAF-12 ag,DAX1 inh-1,SMARCA2 activ,ssDAF12 agonist,DAX1 inh-2,hcDAF-12 act,SMARCA2 act conf,VP16 Luc act
COc1ccc(C(=O)NNC(=O)c2ccc3ccccc3n2)cc1,0,0,15*,-1,0,-1,-14,4
COC(=O)c1c(NC(=O)CN(c2ccccc2)S(C)(=O)=O)sc2c1CCCC2,-1,-2,-4,-2,-1,-1,x,x
COc1ccccc1-c1csc(C(NC(C)=O)c2ccc(F)c(F)c2)n1 (stereo not given),4,x,1,-1,0,-2,x,x
O=C(COc1cccnc1[N+](=O)[O-])N1CCC(Cc2ccccc2)CC1,0,0,-1,-1,1,-2,x,x
O=C(CC1SC(N2CCCCC2)=NC1=O)Nc1cccc(C(=O)NCc2ccccc2)c1 (stereo not given),0,-1,0,-1,0,1,x,x
O=C(Nc1cccc(-c2nn[nH]n2)c1)c1cccs1,-3,1,0,-1,0,-1,x,x
CS(=O)(=O)N1CCN=C1SCc1ccc(Br)cc1,-1,-1,2,-1,0,2,x,x
Cc1[nH]c(=S)[nH]c(=O)c1Cc1ccccc1,2,1,16*,-1,1,0,0,1
CCN1CCN(c2ccc(S(=O)(=O)N3CCOCC3)cc2NC(=O)/C=C/c2ccc([N+](=O)[O-])cc2)CC1,4,-1,11*,-1,-4,-1,35*,2
CN(C)/C=N/c1ncc(C(=O)c2ccccc2)s1,7,3,14*,-1,2,2,8.7*,8.1*
O=C(Nc1cccc(NC(=O)c2cccc(F)c2)n1)c1cccc(F)c1,-1,-2,0,-1,0,-2,x,x
Cc1occc1-c1nnc(SCC(=O)NC2CC2)n1C,-2,1,2,-1,-1,0,x,x
O=C(NC(=S)NC(=O)c1ccccc1F)c1ccccc1F,0,0,10.0*,-2,-1,3,0,2
CCOc1ccc(C(=O)Nc2nc(C)c(C(=O)OC)s2)cc1,5,x,8.8*,1,1,3,8.7*,12*
CCCCC(=O)Nc1cc(C(=O)NCCc2ccccc2)ccc1Cl,9,1,8.2*,0,4.4*,2,7,8.8*
CN(C)c1ccc(P(=O)(Nc2ccccc2)N2CCOCC2)c(NC(=O)c2cccs2)c1 (stereo not given),3,0,1,1,0,4,x,x
O=C1CCC(C(=O)N2CCSCC2)CN1Cc1ccc(Cl)cc1 (stereo not given),0,1,0,-1,-1,0,x,x
C(=N\N=C\c1cccnc1)/c1cccnc1,x,0,x,x,x,x,x,x
N=C1/C(=C/c2cccn2CCOc2ccccc2)C(=O)N=C2SC=C(c3ccccc3)N12,-3,0,-3,-1,0,0,x,x
Cc1cccc(C)c1NC(=O)C1C(c2ccc3c(c2)OCO3)=Nc2ccccc2N1C(=O)c1ccccc1 (stereo not given),0,x,3,-1,1,0,x,x
COc1ccc(C(=O)C2CCN(C(=O)c3ccc(C)cc3)CC2)cc1,-4,-2,-4,-2,-2,-3,x,x
CCOc1cccc(C(=O)NC(=S)Nc2ccc3c(c2)OCCO3)c1,8,1,1,-1,0,2,x,x
CC(=O)Nc1cccc(NC(=O)CCc2ccccc2)c1,1,1,1,-1,0,-1,x,x
Cc1ccc(NC(=O)CNc2cc(S(=O)(=O)N3CCOCC3)ccc2N2CCOCC2)cc1S(=O)(=O)N(C)C,1,2,-4,-1,-1,-1,x,x
C=CCNC(=O)c1c(Cl)cnn1-c1ccc(C)cc1,12*,x,12*,0,1,4,6,5.4*
SMILES,hgDAF-12 ag,DAX1 inh-1,SMARCA2 activ,ssDAF12 agonist,DAX1 inh-2,hcDAF-12 act,SMARCA2 act conf,VP16 Luc act
COc1ccc(-c2nc3ccccn3c2C=O)cc1,10,-1,8.7*,0,1,5.7*,8,9.0*
COc1ccc(-c2cc(=O)n(CCC#N)[nH]2)cc1,-5,-2,13*,0,-3,1,0,2
CCN(CC)CCNc1ccc(C)c2sc3ccc(O)cc3c(=O)c12,-10,-4,8.4*,0,-5,-1,18*,5
COc1cccc2c1[C@H](/C=C/c1ccccc1)[C@@H]([C@H](O)COC(C)=O)OC2,-1,x,-3,-2,-1,-1,x,x
O=C(Nc1ccc(OC(F)(F)F)cc1)c1cnccn1,9,6.4*,8.1*,0,1,2,9.4*,11*
O=C(COC(=O)c1nc(Cl)c(Cl)c(Cl)c1Cl)c1ccc[nH]1,0,1,9.3*,0,0,0,20*,1
Cc1ccc(NNC(=O)c2c(C)noc2C)cc1Cl,1,-1,12*,-1,0,0,-1,1
O=C(N/N=C/c1ccc(OC(=O)c2ccccc2)cc1)c1cccc(O)c1,5,1,10.0*,-1,0,3,4,0
CC(C)(CO)Nc1ncnc2onc(-c3ccc(F)cc3)c12,-1,1,-4,-1,0,-1,x,x
Cc1nn(CCOc2ccccc2)c(=O)n1-c1c(F)cccc1F,11*,3,9.8*,-1,2,2,3,8.0*
O=C(O)c1cccc(Nc2c([N+](=O)[O-])c(=O)oc3ccccc23)c1,6,0,8.9*,0,1,2,-3,1
COc1ccc(C2=C/C(=C\c3ccc(OC(C)=O)cc3)C(=O)O2)cc1,0,-1,-1,-2,1,1,x,x
CC(=O)Nc1cccc(C(=O)N/N=C/c2cccc(C)n2)c1,2,0,11*,-1,0,1,-5,-1
CCCCOC(=O)c1ccc(NC(=O)c2cnccn2)cc1,4,-2,2,-1,0,-2,x,x
CN(C)S(=O)(=O)c1ccc(Cl)c(NC(=O)COC(=O)/C=C/c2ccc(S(=O)(=O)N3CCOCC3)cc2)c1,-1,0,-2,0,0,0,x,x
COCCn1c(SCc2nc3ccccc3s2)nc2ccccc21,7,1,15*,0,2,5,7,8.1*
